Where “and” joins values, the source holds several entries; their conditions need not be identical. Identical values can stand only once. Counter-ions that a name gives are not always drawn. A number with no mark means an inactive call.
Test system: Plasmodium falciparum NF54/iGP1_RE9H ulg8 stage V gametocytes
Experiment: gametocyte viability (luciferase signal relative to DMSO control) (% of DMSO control); higher = less gametocytocidal activity, active = 50 or less
Settings: exposure time: 72 h
In short: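 Viability was calculated relative to the mean of DMSO vehicle wells on each plate. Day-12 stage V gametocytes of line NF54/iGP1_RE9Hulg8 (~2.5% gametocytemia, 3% hematocrit, 0.5% Albumax II medium) were exposed in 96-well plates to compounds at final 10 µM or 1 µM, one well each, for 72 h at 37 °C. Luminescence was then read on an IVIS Lumina II after D-luciferin addition.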

Structure (SMILES)	gametocyte viability (concentration: 1 µM)	gametocyte viability (concentration: 10 µM)
O=C(Cc1ccc(-c2ccc(OCCN3CCOCC3)cc2)cn1)NCc1ccccc1	99.7	113
O=S(=O)(c1cccc2c(I)cccc12)N1CCCNCC1	102	94.1
COC(=O)Nc1ccc(-c2nc(N3CCOCC3)c3cnn(C4CCN(Cc5cccnc5)CC4)c3n2)cc1	115	117
CO[C@@H]1[C@H](N(C)C(=O)c2ccccc2)C[C@H]2O[C@]1(C)n1c3ccccc3c3c4c(c5c6ccccc6n2c5c31)C(=O)NC4	91.1	95.9
Cn1cnc2c(NCc3ccccc3)nc(NCCO)nc21 [Olomoucine]	95.2	91.5
CC[C@@H]1C(=O)N(C)c2cnc(Nc3ccc(C(=O)N[C@H]4CC[C@H](N5CCN(CC6CC6)CC5)CC4)cc3OC)nc2N1C(C)C [BI6727 (Volasertib)]	84.9	61.9
O=C(O)c1cc(N(Cc2ccccc2O)Cc2cc(O)ccc2O)ccc1O [Lavendustin A]	98.5	99.4
Cc1cc(C(C)Nc2ccccc2)c2nc(N3CCOCC3)cc(=O)n2c1 (stereo not drawn)	90.1	89
CCCCCCCCCCCCCCCC(=O)OC(CC(=O)[O-])C[N+](C)(C)C (racemic) [Palmitoyl-DL-carnitine]	100	108
Cc1nc(Nc2ncc(C(=O)Nc3c(C)cccc3Cl)s2)cc(N2CCN(CCO)CC2)n1	95.3	87.3
N#CC(=Cc1ccc2[nH]ccc2c1)C(N)=C(C#N)C#N	100	104
COc1cc2c(Oc3ccc4[nH]c(C)cc4c3F)ncnc2cc1OCCCN1CCCC1 [Cediranib (AZD2171)]	88.6	90.7
Cc1cc2ncc(-c3ccccc3)nc2cc1C	91.2	70.6
CNC(=O)c1c(F)cccc1Nc1nc(Nc2cc3c(cc2OC)CCN3C(=O)CN(C)C)nc2[nH]ccc12	103	113
CCS(=O)(=O)c1cccc(-c2cc(C(=O)NC3CCN(C)CC3)c(C)c3[nH]c4ncc(C)cc4c23)c1	106	84.2
Cn1cnc2c(F)c(Nc3ccc(Br)cc3Cl)c(C(=O)NOCCO)cc21 [AZD6244 (Selumetinib)]	102	105
COc1cc(Nc2ncc(F)c(Nc3ccc4c(n3)N(COP(=O)(O)O)C(=O)C(C)(C)O4)n2)cc(OC)c1OC	95.1	101
CCCS(=O)(=O)Nc1ccc(F)c(C(=O)c2c[nH]c3ncc(Cl)cc23)c1F	102	107
Nc1ncnc2c1c(-c1cccc(OCc3ccccc3)c1)cn2C1CC(CN2CCCC2)C1 (stereo not drawn)	94.4	84
Cc1[nH]nc2ccc(-c3cncc(OC[C@@H](N)Cc4ccccc4)c3)cc12	101	104

Structure (SMILES)	gametocyte viability (concentration: 1 µM)	gametocyte viability (concentration: 10 µM)
S=C(NCc1ccc2c(c1)OCO2)N1CCN(c2ncnc3c2oc2ccccc23)CC1 [Amuvatinib (MP-470)]	98.1	110
N=C(N)NC(=N)NCCc1ccccc1 [Phenformin hydrochloride]	99.9	111
O=c1c(O)c(-c2ccc(O)c(O)c2)oc2cc(O)cc(O)c12 [Quercetin (Sophoretin)]	105	108
COc1cc(Nc2ncc3c(n2)-c2ccc(Cl)cc2C(c2c(F)cccc2OC)=NC3)ccc1C(=O)O [MLN8237 (Alisertib)]	95	94.6
C#Cc1cccc(Nc2ncnc3cc(OCCOC)c(OCCOC)cc23)c1 [Erlotinib HCl]	86.2	82.4
Cc1ccc(S(=O)(=O)/C=C/C#N)cc1	103	3.38 (active)
Cn1cc(-c2ccc3nnc(Sc4ccc5ncccc5c4)n3n2)cn1	99.7	88.7
CCOc1cc2ncc(C#N)c(Nc3ccc(F)c(Cl)c3)c2cc1NC(=O)/C=C/CN(C)C [Pelitinib (EKB-569)]	85.3	99.8
C=CC(=O)c1ccc2ccccc2c1	101	106
C[S+]([O-])c1ccc(-c2nc(-c3ccc(F)cc3)c(-c3ccncc3)[nH]2)cc1 (stereo not drawn)	97.2 and 103	109 and 105
CN([C@@H](Cc1ccc(OS(=O)(=O)c2cccc3cnccc23)cc1)C(=O)N1CCN(c2ccccc2)CC1)S(=O)(=O)c1cccc2cnccc12	93.8	81.8
COc1cc2ncnc(Nc3cccc(Cl)c3)c2cc1OC	109	104
CC(C)(C)c1cnc(CSc2cnc(NC(=O)C3CCNCC3)s2)o1	104	101
COc1cc(Nc2ncc(F)c(Nc3ccc4c(n3)NC(=O)C(C)(C)O4)n2)cc(OC)c1OC [R406(free base)]	96.3	103
Cc1ccc(S(=O)(=O)Nc2nc3ccccc3nc2Nc2ccc3nsnc3c2)cc1	87.4	103
O=C(Nc1cccc(Cl)c1)Nc1ncc(CCNc2ncnc3ccsc23)s1	110	120
Cc1ccc(C(=O)Nc2cccc(C(F)(F)F)c2)cc1Nc1nc(-c2cccnc2)nc2c1cnn2C	100	98.7
CCN1CCN(Cc2ccc(-c3cc4c(N[C@H](C)c5ccccc5)ncnc4[nH]3)cc2)CC1	96.1	52.6
O=C(NOCC(O)CO)c1cc(Br)c(F)c(F)c1Nc1ccc(I)cc1F (stereo not drawn)	99.1	97.3
Cn1cnc2nc(NCCO)nc(NCc3ccccc3)c21 [Iso-olomoucine]	95	102

Structure (SMILES)	gametocyte viability (concentration: 1 µM)	gametocyte viability (concentration: 10 µM)
Nc1nccc(Oc2ccc(NC(=O)c3c[nH]cc(-c4ccc(F)cc4)c3=O)cc2F)c1Cl	102	114
CS(=O)(=O)CCNCc1ccc(-c2ccc3ncnc(Nc4ccc(OCc5cccc(F)c5)c(Cl)c4)c3c2)o1 [Lapatinib Ditosylate (Tykerb)]	102	98.2
O=C(c1ccc(/C=C/c2n[nH]c3ccccc23)cc1)N1CCNCC1	104	93.7
COc1ccc(-c2ccc3c(N4CCOC[C@@H]4C)nc(N4CCOC[C@@H]4C)nc3n2)cc1CO	96.5	78.9
COC(=O)/C=C/c1cc(O)ccc1O [Erbstatin analog]	97.8	99.1
C=CC(=O)Nc1cccc(Oc2nc(Nc3ccc(N4CCN(C)CC4)cc3)ncc2Cl)c1	103	72.5
CN1CC[C@H](c2c(O)cc(O)c3c(=O)cc(-c4ccccc4Cl)oc23)[C@H](O)C1 [Flavopiridol (Alvocidib)]	99.8	122
Cc1ccc(F)c(NC(=O)Nc2ccc(-c3cccc4[nH]nc(N)c34)cc2)c1 [Linifanib (ABT-869)]	90.6	89.4
Cc1c(CN2CCN(C(=O)[C@H](C)O)CC2)sc2c(N3CCOCC3)nc(-c3cnc(N)nc3)nc12	106	109
Cc1nc(NC(=O)N2CCC[C@H]2C(N)=O)sc1-c1csc(C(C)(C)C)n1	101	92.9
COc1cc2c(Nc3ccc(NC(=O)c4ccccc4)cc3)ncnc2cc1OCCCN1CCOCC1	92.3	92.5
N#CCNC(=O)c1ccc(-c2ccnc(Nc3ccc(N4CCOCC4)cc3)n2)cc1	98.5	97.1
O=C(Nc1ccc(OC(F)(F)F)cc1)c1sccc1NCc1ccnc2ccccc12	96.9	86.6
Cc1csc(-c2nnc(Nc3ccc(Oc4ncccc4-c4ccnc(N)n4)cc3)c3ccccc23)c1	103	112
Cc1ccc(C(=O)Nc2ccc(CN3CCN(C)CC3)c(C(F)(F)F)c2)cc1C#Cc1cnc2cccnn12	111	130
CC(C)c1cc(/C=C(\C#N)C(=O)NCCCc2ccccc2)cc(C(C)C)c1O	99.4	97.2
O=P(O)(O)C(O)c1ccc2ccccc2c1 (stereo not drawn) [Hydroxy-2-naphthalenylmethylphosphonic acid]	95.7	90.5
CO[C@H]1C[C@@H]2CC[C@@H](C)[C@@](O)(O2)C(=O)C(=O)N2CCCC[C@H]2C(=O)O[C@H]([C@H](C)C[C@@H]2CC[C@@H](OCCO)[C@H](OC)C2)CC(=O)[C@H](C)/C=C(\C)[C@@H](O)[C@@H](OC)C(=O)[C@H](C)C[C@H](C)/C=C/C=C/C=C/1C [Everolimus (RAD001)]	91	94.2
CO[C@H]1C[C@@H]2CC[C@@H](C)[C@@](O)(O2)C(=O)C(=O)N2CCCC[C@H]2C(=O)O[C@H]([C@H](C)C[C@@H]2CC[C@@H](OC(=O)C(C)(CO)CO)[C@H](OC)C2)CC(=O)[C@H](C)/C=C(\C)[C@@H](O)[C@@H](OC)C(=O)[C@H](C)C[C@H](C)/C=C/C=C/C=C/1C [Temsirolimus (Torisel)]	93.9	88.4
